# Reference: ChEMBL document CHEMBL2218924, “A broad activity screen in support of a chemogenomic map for kinase signalling research and drug discovery” (Biochem J, 2013)
# Tests used:
# [1] = target: T1, Serine/threonine-protein kinase 3 (Homo sapiens) (UniProt Q13188); settings: at 1 µM
# T1 sequence (whole entry): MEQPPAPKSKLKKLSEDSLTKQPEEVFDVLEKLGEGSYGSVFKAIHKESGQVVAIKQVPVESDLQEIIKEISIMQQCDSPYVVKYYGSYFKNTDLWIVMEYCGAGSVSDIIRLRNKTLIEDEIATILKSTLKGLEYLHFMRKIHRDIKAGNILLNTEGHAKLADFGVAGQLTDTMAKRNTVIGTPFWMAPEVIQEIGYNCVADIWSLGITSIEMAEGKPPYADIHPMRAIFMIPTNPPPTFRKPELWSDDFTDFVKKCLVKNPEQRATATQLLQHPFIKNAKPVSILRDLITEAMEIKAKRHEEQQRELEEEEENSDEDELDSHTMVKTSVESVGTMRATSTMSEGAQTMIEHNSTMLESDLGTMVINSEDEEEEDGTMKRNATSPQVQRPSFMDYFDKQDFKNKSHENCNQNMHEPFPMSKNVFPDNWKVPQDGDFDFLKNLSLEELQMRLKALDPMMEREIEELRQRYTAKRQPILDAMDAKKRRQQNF
# [2] = target: T1, Serine/threonine-protein kinase 3 (Homo sapiens); settings: at 10 µM
# [3] = target: Serine/threonine-protein kinase 24 (Homo sapiens) (UniProt Q9Y6E0); settings: at 1 µM
# [4] = target: Serine/threonine-protein kinase 24 (Homo sapiens) (UniProt Q9Y6E0); settings: at 10 µM
# [5] = target: T2, Tyrosine-protein kinase Mer (Homo sapiens) (UniProt Q12866); settings: at 1 µM
# T2 sequence (whole entry): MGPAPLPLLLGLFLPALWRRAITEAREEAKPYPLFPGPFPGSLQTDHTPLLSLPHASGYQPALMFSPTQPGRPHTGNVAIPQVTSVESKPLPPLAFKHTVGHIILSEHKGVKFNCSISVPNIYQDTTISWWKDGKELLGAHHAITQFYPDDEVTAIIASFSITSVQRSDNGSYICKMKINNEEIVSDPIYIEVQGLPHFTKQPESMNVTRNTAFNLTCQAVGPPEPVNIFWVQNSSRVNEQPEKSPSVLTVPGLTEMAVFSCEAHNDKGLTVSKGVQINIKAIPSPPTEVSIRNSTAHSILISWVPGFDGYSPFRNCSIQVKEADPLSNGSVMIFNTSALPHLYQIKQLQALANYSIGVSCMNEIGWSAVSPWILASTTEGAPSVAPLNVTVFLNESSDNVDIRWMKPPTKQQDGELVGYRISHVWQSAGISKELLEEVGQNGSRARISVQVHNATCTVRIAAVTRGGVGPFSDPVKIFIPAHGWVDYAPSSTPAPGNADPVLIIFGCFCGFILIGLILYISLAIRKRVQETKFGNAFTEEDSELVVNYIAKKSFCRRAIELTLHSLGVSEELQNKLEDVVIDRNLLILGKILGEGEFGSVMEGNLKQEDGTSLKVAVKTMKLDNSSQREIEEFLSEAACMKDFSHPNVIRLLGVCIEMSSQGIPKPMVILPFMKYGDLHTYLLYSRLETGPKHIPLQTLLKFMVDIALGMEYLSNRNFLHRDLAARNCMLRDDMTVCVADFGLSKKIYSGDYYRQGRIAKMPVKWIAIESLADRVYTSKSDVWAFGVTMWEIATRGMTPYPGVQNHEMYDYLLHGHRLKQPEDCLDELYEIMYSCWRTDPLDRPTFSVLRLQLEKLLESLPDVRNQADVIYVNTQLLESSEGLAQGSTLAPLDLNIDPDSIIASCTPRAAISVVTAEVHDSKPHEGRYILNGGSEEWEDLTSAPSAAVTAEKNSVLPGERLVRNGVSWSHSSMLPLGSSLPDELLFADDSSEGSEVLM
# [6] = target: T2, Tyrosine-protein kinase Mer (Homo sapiens); settings: at 10 µM
# [7] = target: Hepatocyte growth factor receptor (Homo sapiens) (UniProt P08581); settings: at 1 µM
# [8] = target: Hepatocyte growth factor receptor (Homo sapiens) (UniProt P08581); settings: at 10 µM
# [9] = target: MAP kinase-interacting serine/threonine-protein kinase 2 (Homo sapiens) (UniProt Q9HBH9); settings: at 1 µM
# [10] = target: MAP kinase-interacting serine/threonine-protein kinase 2 (Homo sapiens) (UniProt Q9HBH9); settings: at 10 µM
# [11] = target: T3, Muscle, skeletal receptor tyrosine-protein kinase (Homo sapiens) (UniProt O15146); settings: at 1 µM
# T3 sequence (whole entry): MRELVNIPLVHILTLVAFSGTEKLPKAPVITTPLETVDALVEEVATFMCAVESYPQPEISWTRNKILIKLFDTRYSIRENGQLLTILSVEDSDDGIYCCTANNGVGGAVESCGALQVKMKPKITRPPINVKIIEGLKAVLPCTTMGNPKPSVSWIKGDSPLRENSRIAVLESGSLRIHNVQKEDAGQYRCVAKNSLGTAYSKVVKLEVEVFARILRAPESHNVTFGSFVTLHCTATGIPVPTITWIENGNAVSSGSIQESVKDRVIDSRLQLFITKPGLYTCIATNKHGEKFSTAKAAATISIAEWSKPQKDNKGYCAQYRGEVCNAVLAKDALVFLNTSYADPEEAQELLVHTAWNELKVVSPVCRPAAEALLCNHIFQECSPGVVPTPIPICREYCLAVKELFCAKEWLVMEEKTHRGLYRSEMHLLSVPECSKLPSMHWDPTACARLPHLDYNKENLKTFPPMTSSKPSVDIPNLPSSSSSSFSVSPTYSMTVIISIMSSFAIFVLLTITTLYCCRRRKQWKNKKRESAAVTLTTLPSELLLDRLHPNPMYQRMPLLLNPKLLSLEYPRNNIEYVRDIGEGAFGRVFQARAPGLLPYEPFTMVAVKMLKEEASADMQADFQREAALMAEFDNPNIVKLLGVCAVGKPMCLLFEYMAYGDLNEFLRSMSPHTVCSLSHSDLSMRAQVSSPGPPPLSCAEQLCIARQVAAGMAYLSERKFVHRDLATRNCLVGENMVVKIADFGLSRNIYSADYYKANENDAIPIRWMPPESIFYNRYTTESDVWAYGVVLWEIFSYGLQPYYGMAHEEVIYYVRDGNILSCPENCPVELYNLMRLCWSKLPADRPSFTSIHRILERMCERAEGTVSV
# [12] = target: T3, Muscle, skeletal receptor tyrosine-protein kinase (Homo sapiens); settings: at 10 µM
# [13] = target: T4, Serine/threonine-protein kinase Nek11 (Homo sapiens) (UniProt Q8NG66); settings: at 1 µM
# T4 sequence (whole entry): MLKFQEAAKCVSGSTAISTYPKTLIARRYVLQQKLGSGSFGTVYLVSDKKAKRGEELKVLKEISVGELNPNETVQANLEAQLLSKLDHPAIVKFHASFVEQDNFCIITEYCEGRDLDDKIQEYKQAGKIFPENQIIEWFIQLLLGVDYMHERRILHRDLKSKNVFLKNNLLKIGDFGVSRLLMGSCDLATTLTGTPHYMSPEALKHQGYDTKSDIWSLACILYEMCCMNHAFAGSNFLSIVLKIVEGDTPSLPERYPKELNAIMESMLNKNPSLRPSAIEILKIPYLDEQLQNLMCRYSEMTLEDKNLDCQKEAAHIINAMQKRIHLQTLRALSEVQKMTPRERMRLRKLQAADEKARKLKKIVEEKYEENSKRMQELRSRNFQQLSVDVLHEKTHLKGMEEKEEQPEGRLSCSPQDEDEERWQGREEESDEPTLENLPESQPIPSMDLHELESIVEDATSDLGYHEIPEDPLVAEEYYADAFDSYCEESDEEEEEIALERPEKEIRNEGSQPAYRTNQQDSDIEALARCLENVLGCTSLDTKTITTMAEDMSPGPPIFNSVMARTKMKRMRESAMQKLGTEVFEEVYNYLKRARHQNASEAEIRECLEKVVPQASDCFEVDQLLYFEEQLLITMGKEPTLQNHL
# [14] = target: T4, Serine/threonine-protein kinase Nek11 (Homo sapiens); settings: at 10 µM
# [15] = target: T5, Serine/threonine-protein kinase Nek2 (Homo sapiens) (UniProt P51955); settings: at 1 µM
# T5 sequence (whole entry): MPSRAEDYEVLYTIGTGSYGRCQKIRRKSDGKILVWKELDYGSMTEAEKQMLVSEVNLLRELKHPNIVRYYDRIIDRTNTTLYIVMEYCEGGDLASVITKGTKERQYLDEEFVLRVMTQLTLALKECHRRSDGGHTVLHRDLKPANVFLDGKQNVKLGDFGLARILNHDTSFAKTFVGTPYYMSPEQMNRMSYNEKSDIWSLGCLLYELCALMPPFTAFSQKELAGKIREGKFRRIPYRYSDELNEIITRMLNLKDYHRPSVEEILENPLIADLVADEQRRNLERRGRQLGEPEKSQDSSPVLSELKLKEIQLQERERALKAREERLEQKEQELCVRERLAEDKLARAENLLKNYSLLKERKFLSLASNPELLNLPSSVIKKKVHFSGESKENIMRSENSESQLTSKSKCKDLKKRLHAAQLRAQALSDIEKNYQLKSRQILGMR
# [16] = target: T5, Serine/threonine-protein kinase Nek2 (Homo sapiens); settings: at 10 µM
# [17] = target: T6, Serine/threonine-protein kinase Nek3 (Homo sapiens) (UniProt P51956); settings: at 1 µM
# T6 sequence (whole entry): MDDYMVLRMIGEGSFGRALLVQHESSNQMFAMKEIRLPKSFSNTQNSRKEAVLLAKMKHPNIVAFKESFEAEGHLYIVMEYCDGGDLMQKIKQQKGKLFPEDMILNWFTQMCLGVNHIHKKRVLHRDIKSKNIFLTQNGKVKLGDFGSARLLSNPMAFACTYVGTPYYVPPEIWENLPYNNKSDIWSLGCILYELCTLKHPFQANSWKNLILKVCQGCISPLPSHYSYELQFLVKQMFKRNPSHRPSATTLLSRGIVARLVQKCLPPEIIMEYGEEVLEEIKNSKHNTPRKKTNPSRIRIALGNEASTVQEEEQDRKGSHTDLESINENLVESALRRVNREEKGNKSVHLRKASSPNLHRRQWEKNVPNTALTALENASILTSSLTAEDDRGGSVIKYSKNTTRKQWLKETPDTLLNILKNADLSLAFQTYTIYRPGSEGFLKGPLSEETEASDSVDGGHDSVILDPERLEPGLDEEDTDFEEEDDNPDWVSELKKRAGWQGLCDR
# [18] = target: T6, Serine/threonine-protein kinase Nek3 (Homo sapiens); settings: at 10 µM
# [19] = target: Serine/threonine-protein kinase tousled-like 2 (Homo sapiens) (UniProt Q86UE8); settings: at 1 µM
# [20] = target: Serine/threonine-protein kinase tousled-like 2 (Homo sapiens) (UniProt Q86UE8); settings: at 10 µM
# Hepatocyte growth factor receptor (Homo sapiens), sequence (P08581 whole entry): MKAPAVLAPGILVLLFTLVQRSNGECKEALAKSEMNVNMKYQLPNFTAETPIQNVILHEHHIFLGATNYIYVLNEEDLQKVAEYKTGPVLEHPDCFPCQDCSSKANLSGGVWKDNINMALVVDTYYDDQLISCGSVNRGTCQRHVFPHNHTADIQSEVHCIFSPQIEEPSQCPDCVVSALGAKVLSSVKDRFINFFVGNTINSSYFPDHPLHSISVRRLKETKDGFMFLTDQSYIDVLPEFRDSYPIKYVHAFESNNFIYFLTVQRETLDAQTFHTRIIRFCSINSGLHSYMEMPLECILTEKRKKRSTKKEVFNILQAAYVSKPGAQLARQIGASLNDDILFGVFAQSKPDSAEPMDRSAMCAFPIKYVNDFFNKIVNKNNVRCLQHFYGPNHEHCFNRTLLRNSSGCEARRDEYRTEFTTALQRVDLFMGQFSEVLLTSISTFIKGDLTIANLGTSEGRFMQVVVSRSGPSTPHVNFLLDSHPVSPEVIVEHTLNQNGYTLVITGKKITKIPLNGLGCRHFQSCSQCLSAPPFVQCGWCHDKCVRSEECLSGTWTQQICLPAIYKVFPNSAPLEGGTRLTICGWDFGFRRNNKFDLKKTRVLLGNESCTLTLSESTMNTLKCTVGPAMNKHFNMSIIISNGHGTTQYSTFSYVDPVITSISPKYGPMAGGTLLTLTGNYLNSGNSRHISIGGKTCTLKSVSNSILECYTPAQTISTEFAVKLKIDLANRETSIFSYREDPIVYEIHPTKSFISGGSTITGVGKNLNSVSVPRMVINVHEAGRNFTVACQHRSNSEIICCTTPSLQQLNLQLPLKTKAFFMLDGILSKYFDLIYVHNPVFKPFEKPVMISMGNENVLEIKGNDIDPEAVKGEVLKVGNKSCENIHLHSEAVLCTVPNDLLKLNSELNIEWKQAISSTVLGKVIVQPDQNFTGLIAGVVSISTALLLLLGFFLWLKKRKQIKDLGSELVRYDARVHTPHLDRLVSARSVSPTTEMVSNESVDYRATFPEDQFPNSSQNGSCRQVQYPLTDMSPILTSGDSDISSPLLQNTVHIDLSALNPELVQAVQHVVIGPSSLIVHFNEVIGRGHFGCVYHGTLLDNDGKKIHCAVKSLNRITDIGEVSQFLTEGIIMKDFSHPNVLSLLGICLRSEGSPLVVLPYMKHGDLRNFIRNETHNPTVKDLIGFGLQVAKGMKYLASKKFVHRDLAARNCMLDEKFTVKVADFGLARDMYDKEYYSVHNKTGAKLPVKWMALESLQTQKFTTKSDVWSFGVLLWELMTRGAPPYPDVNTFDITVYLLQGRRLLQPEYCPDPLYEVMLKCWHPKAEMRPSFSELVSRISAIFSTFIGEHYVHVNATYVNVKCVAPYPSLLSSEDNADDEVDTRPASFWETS
# Serine/threonine-protein kinase 24 (Homo sapiens), sequence (Q9Y6E0 whole entry, looked up): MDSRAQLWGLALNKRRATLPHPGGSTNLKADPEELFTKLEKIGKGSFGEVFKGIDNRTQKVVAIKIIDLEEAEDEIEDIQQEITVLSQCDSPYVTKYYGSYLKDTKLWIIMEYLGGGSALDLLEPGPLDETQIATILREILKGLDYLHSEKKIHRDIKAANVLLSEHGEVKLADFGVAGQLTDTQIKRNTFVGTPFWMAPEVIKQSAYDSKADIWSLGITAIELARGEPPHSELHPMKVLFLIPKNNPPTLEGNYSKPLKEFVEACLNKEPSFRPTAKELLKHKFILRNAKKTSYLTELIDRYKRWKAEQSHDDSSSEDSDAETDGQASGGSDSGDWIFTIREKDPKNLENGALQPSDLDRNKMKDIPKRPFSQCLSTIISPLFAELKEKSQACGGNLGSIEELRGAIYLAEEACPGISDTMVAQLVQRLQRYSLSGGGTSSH
# Serine/threonine-protein kinase tousled-like 2 (Homo sapiens), sequence (Q86UE8 whole entry, looked up): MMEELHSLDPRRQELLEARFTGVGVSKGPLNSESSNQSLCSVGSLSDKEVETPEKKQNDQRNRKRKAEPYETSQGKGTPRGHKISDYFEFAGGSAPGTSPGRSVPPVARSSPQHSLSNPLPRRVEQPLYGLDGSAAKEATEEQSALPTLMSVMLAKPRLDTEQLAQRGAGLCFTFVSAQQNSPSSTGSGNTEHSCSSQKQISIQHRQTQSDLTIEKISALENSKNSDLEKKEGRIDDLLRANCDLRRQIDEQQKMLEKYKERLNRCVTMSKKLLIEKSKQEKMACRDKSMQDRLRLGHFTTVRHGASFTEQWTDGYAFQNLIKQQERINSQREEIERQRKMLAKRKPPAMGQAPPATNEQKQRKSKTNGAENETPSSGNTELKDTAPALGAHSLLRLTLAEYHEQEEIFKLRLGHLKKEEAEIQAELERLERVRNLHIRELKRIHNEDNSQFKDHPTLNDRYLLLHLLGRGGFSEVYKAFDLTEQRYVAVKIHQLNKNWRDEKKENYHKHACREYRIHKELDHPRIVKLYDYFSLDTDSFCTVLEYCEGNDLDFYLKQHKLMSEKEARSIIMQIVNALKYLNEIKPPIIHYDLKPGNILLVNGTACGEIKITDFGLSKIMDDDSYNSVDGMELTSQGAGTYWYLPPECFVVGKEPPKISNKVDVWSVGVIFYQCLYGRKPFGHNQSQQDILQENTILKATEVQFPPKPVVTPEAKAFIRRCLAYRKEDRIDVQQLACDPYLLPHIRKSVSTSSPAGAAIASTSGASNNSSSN
# MAP kinase-interacting serine/threonine-protein kinase 2 (Homo sapiens), sequence (Q9HBH9 whole entry, looked up): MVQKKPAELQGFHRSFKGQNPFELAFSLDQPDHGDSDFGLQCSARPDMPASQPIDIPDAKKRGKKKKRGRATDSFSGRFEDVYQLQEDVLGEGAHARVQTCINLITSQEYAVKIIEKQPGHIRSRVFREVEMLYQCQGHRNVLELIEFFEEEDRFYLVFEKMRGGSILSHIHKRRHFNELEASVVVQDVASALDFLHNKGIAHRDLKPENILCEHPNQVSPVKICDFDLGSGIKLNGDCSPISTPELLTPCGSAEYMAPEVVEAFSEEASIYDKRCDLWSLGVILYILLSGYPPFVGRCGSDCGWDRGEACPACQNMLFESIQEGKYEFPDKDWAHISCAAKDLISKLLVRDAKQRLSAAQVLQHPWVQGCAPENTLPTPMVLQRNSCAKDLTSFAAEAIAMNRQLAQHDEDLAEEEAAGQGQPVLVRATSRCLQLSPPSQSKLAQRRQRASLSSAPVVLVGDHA
SMILES,residual activity [1],residual activity [2],residual activity [3],residual activity [4],residual activity [5],residual activity [6],residual activity [7],residual activity [8],residual activity [9],residual activity [10],residual activity [11],residual activity [12],residual activity [13],residual activity [14],residual activity [15],residual activity [16],residual activity [17],residual activity [18],residual activity [19],residual activity [20]
CNc1cc2c(Nc3cccc(Br)c3)ncnc2cn1,103%,88%,76%,86%,96%,84%,89%,73%,21%,12%,105%,93%,109%,103%,78%,109%,106%,63%,99%,93%
CC(C)n1cnc2/c(=N/c3cccc(Cl)c3)nc(NCCO)[nH]c21,71%,36%,62%,29%,54%,10%,87%,47%,95%,77%,75%,35%,43%,58%,85%,64%,76%,68%,82%,68%
CCC(=O)Nc1ccc2ncnc(Nc3cccc(Br)c3)c2c1,121%,91%,69%,69%,108%,86%,99%,100%,30%,9%,96%,84%,84%,92%,73%,99%,109%,98%,103%,92%
